The source of these data is the supplement of paper PMC7156485.

A number with no mark means an inactive call.
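Further: TDF is a line of transformed human dermal fibroblasts of mesenchymal origin.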

For the experiment, the system named is HCC1569. Nature of the experiment: H1.0 immunofluorescence intensity relative to DMSO (% of DMSO); higher = stronger H1.0 induction, active = 140 or more. Conditions: concentration: 10 µM; 24 h. In outline:
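H1.0 nuclear intensity or cell number is stated as percent of the plate control, based on the median of replicates, and HCC1569 values were smoothed for positional effects. These came from HCC1569 and TDF cells treated with compounds at 10 µM for 24 h at 37 °C in triplicate, then fixed in 3.7% formaldehyde and stained with a rabbit anti-H1.0 antibody, an AlexaFluor 647 secondary and DAPI.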
Turning to `CCCN1CCCC(c2cccc(C#N)c2)C1.Cl` (stereo not drawn) [S(-)-DS 121 hydrochloride], the H1.0 immunofluorescence intensity was 84.5.
As for `CCC1(C2=NCCN2)Cc2ccccc2O1.Cl` (centres undefined) [Efaroxan hydrochloride], the figure is 94; as for `O=P1(NCCCl)OCCCN1CCCl` (centres undefined) [Ifosfamide], 112; as for `CC(=O)OC1C2C(OC(=O)Cc3ccccc3)C(C)CC2(OC(C)=O)C(=O)C(C)=CC2C(CCC13CO3)C2(C)C` (centres undefined) [Euphorbiasteroid], 91.5.
As for `CN1CC(C(=O)NC2(C)OC3(O)C4CCCN4C(=O)C(Cc4ccccc4)N3C2=O)CC2c3cccc4[nH]cc(c34)CC21.CS(=O)(=O)O` (centres undefined) [Dihydroergotamine methanesulfonate], the H1.0 immunofluorescence intensity is 95.5.
As for `Cl.Cl.Clc1ccc(N2CC3CCC(C2)N3)nn1`, the figure is 95.7.
`C[N+]1(C)C2CCC1CC(OC(=O)C(CO)c1ccccc1)C2.[Br-]` (centres undefined) [Atropine methyl bromide]: the H1.0 immunofluorescence intensity was 93.9.
As to `O=C(O)C(=O)c1cn(Cc2ccccc2)c2ccc(-c3ccc(OC(F)(F)F)cc3)cc12`, the H1.0 immunofluorescence intensity is 99.4.
Regarding `CCCCCC=CCC=CCC=CCC=CCCCC(=O)NCCO` [Anandamide (20:4, n-6)], the H1.0 immunofluorescence intensity was 96.7.
